We go through 33 molecules from the supplement of paper PMC13380429.

The test system of assay [1] is Vero E6 infected with SARS-CoV-2. The experiment in a line: morphology score (similarity to uninfected cells); higher = more like uninfected cells. The conditions noted are these: 24 h.
The test system is the same in assay [2]. The experiment in a line: SARS-CoV-2 infection rate relative to infected DMSO; higher = more infection, active = 60 or less. As to conditions: 24 h.

With `C1=C2CCCN[C@H]2[C@@H]2C[C@H]1[C@H]1CCCCN1C2` [aloperine] (10 µM), the morphology score in assay [1] was found to be 0.199. Moreover, in assay [2], the SARS-CoV-2 infection rate was 102% (inactive).

`COP(=O)(OC)OC(c1ccc(Cl)cc1)P(=O)(OC)OC` (stereo unspecified) [mifobate] (10 µM) returned a morphology score in assay [1] of -0.0183. For the same molecule, in assay [2], the SARS-CoV-2 infection rate is 106% (inactive).

Regarding `O=C(O)/C=C/c1ccc(Cn2ccnc2)cc1` [ozagrel] (10 µM), the morphology score in assay [1] was 0.12. Besides, the SARS-CoV-2 infection rate in assay [2] is 92% (inactive).

As for `CCCn1c(=O)[nH]c(=O)c2nc[nH]c21` [enprofylline] (10 µM), the morphology score in assay [1] amounted to 0.188. In assay [2], the SARS-CoV-2 infection rate was 94% (inactive).

As for `Cc1cc(O)c2c(c1)C(=O)c1cc(O)cc(O)c1C2=O` [emodin] (10 µM), in assay [1], the morphology score came out at 0.146. The SARS-CoV-2 infection rate in assay [2] is 106% (inactive).

`CN1CCC(=C2c3ccccc3CCn3c(C=O)cnc32)CC1` [alcaftadine] (10 µM) gave a morphology score in assay [1] of 0.0541. In addition, the SARS-CoV-2 infection rate in assay [2] was 93.5% (inactive).

The molecule `Clc1ccccc1C(c1ccccc1)(c1ccccc1)n1cccn1` (10 µM) showed a morphology score in assay [1] of 0.0967. Further, in assay [2], the SARS-CoV-2 infection rate is 100% (inactive).

Molecule `O=C(/C=C/c1c(C(=O)O)[nH]c2cc(Cl)cc(Cl)c12)Nc1ccccc1` [gavestinel] (10 µM) gave a morphology score in assay [1] of 0.121. In assay [2], the SARS-CoV-2 infection rate is 108% (inactive).

The molecule `OC[C@@H](O)[C@@H](O)CO` [erythritol] (10 µM) gave a morphology score in assay [1] of 0.135. The SARS-CoV-2 infection rate in assay [2] was 87.5% (inactive).

In the case of `Cn1cnc([N+](=O)[O-])c1Sc1ncnc2[nH]cnc12` [azathioprine] (10 µM), in assay [1], the morphology score amounted to 0.172. Besides, the SARS-CoV-2 infection rate in assay [2] is 95.5% (inactive).

In turn, `Nc1nc2[nH]cnc2c(=S)[nH]1` [thioguanine] (0.833333 µM) returned a morphology score in assay [1] of 0.218. For the same molecule, in assay [2], the SARS-CoV-2 infection rate is 98.5% (inactive).

`CCN(CC)C(=O)[C@@]1(c2ccccc2)C[C@H]1CN` [milnacipran] (10 µM) yielded a morphology score in assay [1] of 0.0186. Also, the SARS-CoV-2 infection rate in assay [2] was 105% (inactive).

Take `O=c1[nH]c(=O)n([C@H]2CCCO2)cc1F` (racemic) [ftorafur] (10 µM): the morphology score in assay [1] was -0.016. Besides, in assay [2], the SARS-CoV-2 infection rate was 116% (inactive).

`CN1C(=O)C(Cc2c[nH]c3ccccc23)NC1=S` (stereo unspecified) [necrostatin-1] (10 µM) gave a morphology score in assay [1] of 0.186. Further, in assay [2], the SARS-CoV-2 infection rate was 93.5% (inactive).

On to `Oc1ccc(OCc2ccccc2)cc1` [monobenzone] (10 µM), for which the morphology score in assay [1] was -0.207. Also, the SARS-CoV-2 infection rate in assay [2] was 119% (inactive).

The molecule `O=C1C[C@@H](c2ccc(O)cc2)Oc2cc(O)cc(O)c21` [naringenin] (10 µM) returned a morphology score in assay [1] of 0.0218. Besides, the SARS-CoV-2 infection rate in assay [2] was 98.5% (inactive).

Molecule `CNCCn1c(=O)c2cc(OC)c(OC)cc2c2cnc3cc4c(cc3c21)OCO4` (10 µM) had a morphology score in assay [1] of -0.381. In assay [2], the SARS-CoV-2 infection rate was 118% (inactive).

For the molecule `CC#CCn1c(N2CCC[C@@H](N)C2)nc2c1c(=O)n(Cc1nc(C)c3ccccc3n1)c(=O)n2C` [linagliptin] (10 µM), the morphology score in assay [1] is -0.0102. In addition, in assay [2], the SARS-CoV-2 infection rate was 110% (inactive).

On to `[Cl][Ru-]([Cl])([Cl])[Cl].[Na+].c1ccc2[nH]ncc2c1.c1ccc2[nH]ncc2c1` (10 µM), for which the morphology score in assay [1] came to 0.443. In assay [2], the SARS-CoV-2 infection rate was 43% (active).

With `COc1cc(OC)c(C(=O)CCCN2CCCC2)c(OC)c1` [buflomedil] (10 µM), the morphology score in assay [1] turned out to be 0.0545. Further, the SARS-CoV-2 infection rate in assay [2] was 102% (inactive).

In assay [1], `c1ccc(CN2CCC3(CCc4ccccc43)CC2)cc1` (10 µM) registered a morphology score of 0.228. The SARS-CoV-2 infection rate in assay [2] was 80.5% (inactive).

For `CCc1cccc(CC)c1NC(=O)CN(CC(=O)O)CC(=O)O` [etifenin] (10 µM), the morphology score in assay [1] was determined as 0.115. The SARS-CoV-2 infection rate in assay [2] is 109% (inactive).

`O=S1(=O)OC(c2ccc(O)cc2)(c2ccc(O)cc2)c2ccccc21` [phenolsulfonphthalein] (10 µM) returned a morphology score in assay [1] of 0.1. Moreover, the SARS-CoV-2 infection rate in assay [2] is 105% (inactive).

On to `C=CCN1C[C@H](C)N([C@H](c2ccc(C(=O)N(CC)CC)cc2)c2cccc(OC)c2)C[C@H]1C` (10 µM), for which the morphology score in assay [1] was -0.00563. In addition, the SARS-CoV-2 infection rate in assay [2] was 106% (inactive).

`CC[C@H]1CN2CCc3cc(OC)c(OC)cc3[C@@H]2C[C@@H]1C[C@H]1NCCc2cc(OC)c(OC)cc21` [emetine] (0.833333 µM) returned a morphology score in assay [1] of -0.193. For the same molecule, the SARS-CoV-2 infection rate in assay [2] is 108% (inactive).

As to `O=C(O)C(=O)CBr` [3-bromopyruvate] (10 µM), the morphology score in assay [1] is -0.102. Moreover, the SARS-CoV-2 infection rate in assay [2] is 111% (inactive).

For the molecule `CC(C)(C)CC(C)(C)c1cc(Cc2cc(C(C)(C)CC(C)(C)C)cc(-n3nc4ccccc4n3)c2O)c(O)c(-n2nc3ccccc3n2)c1` [bisoctrizole] (10 µM), the morphology score in assay [1] was -0.0457. Also, the SARS-CoV-2 infection rate in assay [2] was 114% (inactive).

Regarding `CC[C@H](c1ccc(O)cc1)[C@@H](CC)c1ccc(O)cc1` [hexestrol] (10 µM), in assay [1], the morphology score was determined as 0.143. In addition, in assay [2], the SARS-CoV-2 infection rate was 102% (inactive).

Molecule `CN(C)CC[C@@](O)(c1ccccc1)c1ccccc1Cl` [clofedanol] (10 µM) yielded a morphology score in assay [1] of -0.0705. Moreover, the SARS-CoV-2 infection rate in assay [2] was 110% (inactive).

Turning to `O=C1c2ccccc2-n2c1nc1ccccc1c2=O` [tryptanthrin] (10 µM), the morphology score in assay [1] came to 0.145. In addition, in assay [2], the SARS-CoV-2 infection rate is 96% (inactive).

In turn, `N=C(N)NCCC[C@H](N)C(=O)O` [L-arginine] (10 µM) returned a morphology score in assay [1] of 0.0506. The SARS-CoV-2 infection rate in assay [2] is 113% (inactive).

In the case of `Cc1cc(C)cc(C(=O)N(C)[C@H](Cc2ccc(-c3ccccc3)cc2)C(=O)N[C@@H](Cc2c[nH]c3ccccc23)C(=O)O)c1` (10 µM), in assay [1], the morphology score is 0.0271. The SARS-CoV-2 infection rate in assay [2] is 95% (inactive).

For `CC(=O)Nc1ccc(OCC(O)CNC(C)C)cc1` (stereo unspecified) [practolol] (10 µM), the morphology score in assay [1] was -0.0762. The SARS-CoV-2 infection rate in assay [2] is 106% (inactive).
